According to PubChem BioAssay (NCATS):
Results filed as inconclusive are left out. Active and inactive are the calls of the source. Unless noted, calls follow the shape of the dose curve; as a rule, active = well fitted curve in either direction with a large enough effect (not every such curve was filed as active); inconclusive = small, poorly fitted or top-dose-only effect, or another doubt; inactive = flat fitted curve, though single readings scatter.

Experiments:
[1] = Stat Signaling Pathway (AID 446); details: ME-180 (cervical carcinoma) SIE beta-lactamase reporter, IL-6 stimulated, 5 h; at 38 µM (top of the series) unless noted;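 also: ME-180 cervical cancer cells given 40 pM IL-6 alongside compound; SIE-controlled beta-lactamase reporter measured as 460/530 nm FRET emission ratio; % is scaled to controls: 0 for no effect and ±100 for the full control effect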
Outline: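 Emission at 460 and 530 nm (excitation 405 nm) reports SIE-controlled beta-lactamase in ME-180 cells. Cells received compound with 40 pM IL-6 for 5 hrs at 37 C; data scaled between 300 pM IL-6 and 125 nM JAK-inhibitor controls.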

[2] = target: Glucocorticoid receptor (Homo sapiens) (UniProt P04150); test: GR-GFP Redistribution (AID 450;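 active = compounds whose dose series gives a full or clear partial fitted curve of increased nuclear translocation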; also: potency is read from the fitted curve at half-maximal effect); details: U2OS GR-GFP nuclear translocation, laser cytometry, 2 h
[3] = target: Glucocorticoid receptor (Homo sapiens) (UniProt P04150); test: GR-EFC Redistribution (AID 451; calls by dose curve; also: potency is read from the fitted curve at half-maximal effect); details: CHO-K1 GR-EFC translocation, beta-gal luminescence, 2 h
Outline: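 CHO-K1 cells stably expressing nuclear-localized β-gal enzyme acceptor and GR fused C-terminally to the enzyme donor fragment; ligand-driven nuclear translocation restores β-gal by complementation. Compounds titrated up to 46 uM final, 2 h at 37 °C; luminescence read.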

[4] = target: Mitogen-activated protein kinase 10 (Mus musculus) (UniProt Q61831); test: JNK3 AlphaScreen Assay (AID 530);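 also: kinase came from lysate of stimulated human HepG2 cells; signal reports phosphorylation of biotinylated GST-cJun 1-79 at Ser73 with 10 µM ATP; % is scaled to controls: 0 for no effect and ±100 for the full control effect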
Outline: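 Biotinylated GST-cJun(1-79) served as substrate for JNK3 in HepG2 lysates stimulated with IL-1beta and TNF-alpha. ATP was 10 uM final, pH 7.6. Ser73 phosphorylation was quantified by AlphaScreen (680 nm excitation).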

[5] = target: 3',5'-cyclic-AMP phosphodiesterase 4B (Homo sapiens) (UniProt Q07343); test: qHTS Assay for Inhibitors of PDE-IV (AID 607; active = well fitted activation curve with a large enough effect in the main read-out, with a control signal flat, not every such curve was filed as active; also: % of control where 0% means no effect)
Outline: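 The readout is membrane depolarisation from a cAMP-sensing CNG channel, detected with a potential dye at ex 535/em 590. Cells were HEK293-derived (endogenous PDE-IV) at 1000 cells/well, titrated up to 22.9 uM final.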

[6] = Cell Viability - N2a (AID 540; active = well fitted curve in the direction sought with a large enough effect; an effect the other way counts as inactive or inconclusive;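 also: cells exposed to compound for 40 h at 37 °C; plate controls were DMSO alone for no effect and tamoxifen control for full effect; nearly all actives have a fitted effect of over 45% in size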)
Outline: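 In this qHTS cytotoxicity screen, ATP-dependent luciferase luminescence reports viable N2a cells after a 40 hr compound exposure in complete culture medium. Potencies are AC50 values from standard Hill equation fits.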

[7] = Cell Viability - NIH 3T3 (AID 541; active = well fitted curve in the direction sought with a large enough effect; an effect the other way counts as inactive or inconclusive;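 also: cells exposed to compound for 40 hours; plate controls were DMSO alone for no effect and tamoxifen positive control for full effect; nearly all actives have a fitted effect of over 25% in size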)
Outline: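 In this cytotoxicity screen, acute toxicity is scored as an ATP drop measured by CellTiter-Glo in NIH 3T3 fibroblasts following a 40 hr, 37 °C incubation with compound.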

[8] = Cell Viability - HUV-EC-C (AID 542; active = well fitted curve in the direction sought with a large enough effect; an effect the other way counts as inactive or inconclusive;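 also: cells exposed to compound for 40 hours; % is scaled to controls: 0 for no effect and ±100 for the full control effect; nearly all actives have a fitted effect of over 35% in size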)
Outline: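 Concentration-dependent ATP loss in HUV-EC-C cells is the measure. Exposure lasts 40 hr at 37 °C; luminescence follows CellTiter-Glo addition, and Hill fits give AC50.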

[9] = Cell Viability - H-4-II-E (AID 543; active = well fitted curve in the direction sought with a large enough effect; an effect the other way counts as inactive or inconclusive;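 also: cells exposed to compound for 40 hours; % is scaled to controls: 0 for no effect and ±100 for the full control effect; nearly all actives have a fitted effect of over 35% in size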)
Outline: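 AC50 from Hill-modelled qHTS concentration-response curves. H-4-II-E rat hepatoma cells in complete medium, 40 hr exposure at 37 °C, viability by CellTiter-Glo ATP luminescence.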

[10] = Cell Viability - SH-SY5Y (AID 544; active = well fitted curve in the direction sought with a large enough effect; an effect the other way counts as inactive or inconclusive;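 also: cells exposed to compound for 40 hours; 0% = DMSO alone and -100% = 100 µM tamoxifen; nearly all actives have a fitted effect of over 55% in size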)
Outline: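 Quantitative HTS in SH-SY5Y neuroblastoma cells, 40 hr treatment at 37 °C, ATP content by luciferase luminescence; AC50 from Hill fits.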

[11] = Cell Viability - Renal Proximal Tubule (AID 545; active = well fitted curve in the direction sought with a large enough effect; an effect the other way counts as inactive or inconclusive;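 also: cells exposed to compound for 40 hours; 0% = DMSO only and -100% = 100 µM tamoxifen; nearly all actives have a fitted effect of over 40% in size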)
Outline: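 Cytotoxicity is scored as a concentration-dependent drop in cellular ATP in primary rat renal proximal tubule cells exposed for 40 hr. AC50 derives from Hill modelling.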

[12] = Cell Viability - Mesenchymal (AID 546; active = well fitted curve in the direction sought with a large enough effect; an effect the other way counts as inactive or inconclusive;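 also: cells exposed to compound for 40 hours before reading; 0% = DMSO only and -100% = 100 µM tamoxifen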)
Outline: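 In this qHTS cytotoxicity format, glomerulus-derived human mesenchymal kidney cells received compound for 40 hr, then luciferase-based ATP quantitation. Concentration-response data were fitted with the Hill equation.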

[13] = Cellular Toxicity (caspase-3) HepG2 (AID 654; active = well fitted curve in the direction sought with a large enough effect; an effect the other way counts as inactive or inconclusive;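 also: cells exposed to compound for 16 hours before reading; 0% = DMSO alone and 100% = caspase signal from 100 µM tamoxifen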)
Outline: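 Concentration-response AC50 values reflect caspase-3/7 induction in HepG2 cells after 16 hours of compound exposure, quantified by luminescence from liberated aminoluciferin and referenced to 100 uM tamoxifen as full stimulation.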

[14] = Cellular Toxicity (caspase-3) Jurkat (AID 655; active = well fitted curve in the direction sought with a large enough effect; an effect the other way counts as inactive or inconclusive;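 also: cells exposed to compound for 16 h at 37 °C before reading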)
Outline: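 Caspase 3/7 activation is scored as increased luminescence in Jurkat cells cultured with compound for 16 hours in complete medium. AC50 values come from Hill fits of qHTS concentration-response data normalized to DMSO and 100 uM tamoxifen controls.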

[15] = Cellular Toxicity (caspase-3) HUV-EC-C (AID 656; active = well fitted curve in the direction sought with a large enough effect; an effect the other way counts as inactive or inconclusive;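 also: 0% = DMSO basal and 100% = 100 µM tamoxifen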)
Outline: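 Read-out: luminescence proportional to caspase 3/7 activity, measured 20 min after adding Caspase-Glo 3/7 reagent. Cells (HUV-EC-C) had received compound for 16 hr at 37°C. Increases relative to DMSO and 100 uM tamoxifen gave concentration-response AC50 values.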

[16] = Cellular Toxicity (caspase-3) SHSY5Y (AID 657; active = well fitted curve in the direction sought with a large enough effect; an effect the other way counts as inactive or inconclusive)
Outline: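 Cells plated and incubated 5 h at 37 °C, dosed over a concentration range, incubated 16 h, then given Caspase-Glo 3/7 reagent for 1 h at room temperature before luminescence reading. Staurosporine (10 uM) defined full stimulation.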

[17] = Cellular Toxicity (caspase-3) BJ (AID 658; active = well fitted curve in the direction sought with a large enough effect; an effect the other way counts as inactive or inconclusive;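 also: 0% = DMSO basal and 100% = 10 µM staurosporine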)
Outline: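 Plated BJ cells (1000/well) rested 5 hr, received compound for 16 hr at 37 °C, then Caspase-Glo 3/7 reagent for 1 hr at room temperature before luminescence reading.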

[18] = Cellular Toxicity (caspase-3) MRC-5 (AID 659; active = well fitted curve in the direction sought with a large enough effect; an effect the other way counts as inactive or inconclusive;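 also: 0% = DMSO basal and 100% = 10 µM staurosporine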)
Outline: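 Apoptosis readout in MRC-5 cells: luciferase light generated after caspase 3/7 cleaves a peptide-aminoluciferin substrate, measured post 16 hr compound incubation at 37 °C.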

[19] = Cellular Toxicity (caspase-3) Mesangial (AID 660; active = well fitted curve in the direction sought with a large enough effect; an effect the other way counts as inactive or inconclusive;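 also: cells exposed to compound for 16 h before the caspase read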)
Outline: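 AC50 values come from Hill-equation fits of caspase 3/7 activation, measured as Caspase-Glo luminescence in human glomerular mesangial cells exposed to compound for 16 h at 37 °C; 100% set by 100 uM tamoxifen.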

[20] = Cellular Toxicity (caspase-3) SK-N-SH (AID 661; active = well fitted curve in the direction sought with a large enough effect; an effect the other way counts as inactive or inconclusive;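 also: 0% = DMSO basal and 100% = 10 µM staurosporine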)
Outline: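 Apoptosis readout in SK-N-SH neuroblastoma: Caspase-Glo 3/7 luminescence following 16 hr treatment in complete culture medium. Normalization used DMSO and 10 uM staurosporine controls.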

Glucocorticoid receptor (Homo sapiens), sequence (P04150 whole entry, looked up, the tested form may be a part): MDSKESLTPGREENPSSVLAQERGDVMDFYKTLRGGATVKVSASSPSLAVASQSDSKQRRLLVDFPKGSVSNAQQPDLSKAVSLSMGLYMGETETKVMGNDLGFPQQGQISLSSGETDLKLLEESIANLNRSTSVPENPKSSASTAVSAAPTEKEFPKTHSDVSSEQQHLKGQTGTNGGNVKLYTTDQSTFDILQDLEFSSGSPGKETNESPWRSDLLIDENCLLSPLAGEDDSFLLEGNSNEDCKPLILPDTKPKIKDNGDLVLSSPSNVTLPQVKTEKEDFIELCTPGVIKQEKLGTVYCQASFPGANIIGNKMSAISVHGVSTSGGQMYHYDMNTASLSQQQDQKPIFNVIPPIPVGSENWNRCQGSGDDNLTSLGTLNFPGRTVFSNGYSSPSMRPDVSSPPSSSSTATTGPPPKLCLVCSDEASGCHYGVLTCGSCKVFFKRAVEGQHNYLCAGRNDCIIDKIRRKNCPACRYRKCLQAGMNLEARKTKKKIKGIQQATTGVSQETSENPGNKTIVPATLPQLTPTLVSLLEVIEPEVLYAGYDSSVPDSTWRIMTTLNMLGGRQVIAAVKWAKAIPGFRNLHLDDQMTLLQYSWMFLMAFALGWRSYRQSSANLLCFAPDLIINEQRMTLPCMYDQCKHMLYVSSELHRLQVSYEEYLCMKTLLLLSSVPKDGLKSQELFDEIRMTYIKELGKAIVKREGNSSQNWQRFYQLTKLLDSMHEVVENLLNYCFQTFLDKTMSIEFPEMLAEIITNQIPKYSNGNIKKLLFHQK
3',5'-cyclic-AMP phosphodiesterase 4B (Homo sapiens), sequence (Q07343 whole entry, looked up): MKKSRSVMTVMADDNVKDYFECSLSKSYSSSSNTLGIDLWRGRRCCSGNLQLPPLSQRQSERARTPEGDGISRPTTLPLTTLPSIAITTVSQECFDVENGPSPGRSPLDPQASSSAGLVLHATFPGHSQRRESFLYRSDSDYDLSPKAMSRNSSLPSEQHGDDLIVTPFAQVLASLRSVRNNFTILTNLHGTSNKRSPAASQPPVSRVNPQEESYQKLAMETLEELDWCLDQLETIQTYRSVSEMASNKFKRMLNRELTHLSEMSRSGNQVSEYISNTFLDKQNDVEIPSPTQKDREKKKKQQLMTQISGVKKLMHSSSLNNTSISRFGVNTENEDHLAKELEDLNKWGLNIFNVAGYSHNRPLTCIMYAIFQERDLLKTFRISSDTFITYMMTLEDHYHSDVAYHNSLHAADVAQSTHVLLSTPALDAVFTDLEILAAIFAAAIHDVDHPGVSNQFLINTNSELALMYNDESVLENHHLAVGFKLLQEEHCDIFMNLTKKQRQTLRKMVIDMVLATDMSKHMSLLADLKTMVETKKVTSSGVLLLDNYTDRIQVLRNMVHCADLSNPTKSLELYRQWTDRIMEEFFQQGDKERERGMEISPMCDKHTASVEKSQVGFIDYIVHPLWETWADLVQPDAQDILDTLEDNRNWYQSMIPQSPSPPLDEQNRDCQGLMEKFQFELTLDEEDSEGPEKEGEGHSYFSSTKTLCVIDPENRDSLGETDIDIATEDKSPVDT

CCCCCCCCCCCCCCSCC(=O)O
inactive: activity, negative = inhibition [1] -3.53% | Potency [2] > 46 µM | Potency [3] > 46 µM | outcome [4]

NS(=O)(=O)c1cccc2c1c([N+](=O)[O-])cc1nc(O)c(O)nc12
inactive: activity, negative = inhibition [1] -3.69% | Potency [2] > 46 µM | Potency [3] > 46 µM | outcome [4]

CNc1cc(NS(=O)(=O)c2ccc(N)cc2)nc(NC)n1
inactive: activity, negative = inhibition [1] 13.2% | Potency [2] > 46 µM | Potency [3] > 46 µM

O=C1Cc2c([nH]c3ccc(Br)cc23)-c2ccccc2N1
active: activity, negative = inhibition [1] -29.2%
inactive: Potency [2] > 46 µM | Potency [3] > 46 µM | outcome [4]

CC(C)Cn1c(=O)n(C)c(=O)c2[nH]cnc21
inactive: activity, negative = inhibition [1] -25.6% | Potency [2] > 46 µM | Potency [3] > 46 µM | outcome [4]

O=c1[nH]ccc2c(O)cccc12
inactive: activity, negative = inhibition [1] -2.82% | Potency [2] > 46 µM | Potency [3] > 46 µM | outcome [4]

O=c1onc2n1-c1cc(Br)ccc1OC2
inactive: activity, negative = inhibition [1] -16.1% | Potency [2] > 46 µM | Potency [3] > 46 µM | outcome [4]

CCCCCCN(CCCCCC)C(=O)Cc1c(-c2ccc(F)cc2)[nH]c2ccccc12
inactive: activity, negative = inhibition [1] 6.88% | Potency [2] > 46 µM | Potency [3] > 46 µM | outcome [4] | Potency [5]

Nc1ncnc2c1c(-c1ccc(Oc3ccccc3)cc1)cn2C1CCCC1
inactive: activity, negative = inhibition [1] -13.6% | Potency [2] > 46 µM | Potency [3] > 46 µM | outcome [4] | Potency [5]

CC(=O)N[C@@H](Cc1c[nH]c2ccccc12)C(=O)OCc1cc(C(F)(F)F)cc(C(F)(F)F)c1
inactive: activity, negative = inhibition [1] 1.93% | Potency [2] > 46 µM | Potency [3] > 46 µM | outcome [4] | Potency [5]

Cc1cccc(C(=O)NCN2CCN(c3ccccc3C#N)CC2)c1
inactive: activity, negative = inhibition [1] -3.73% | Potency [2] > 46 µM | Potency [3] > 46 µM | outcome [4] | Potency [5]

NC1(C(=O)O)CCCCC1
inactive: activity, negative = inhibition [1] 9.73% | Potency [2] > 46 µM | Potency [3] > 46 µM | outcome [4] | Potency [5]

CCn1c(=O)[nH]c2cc(Cl)c(Cl)cc21
inactive: activity, negative = inhibition [1] -18.6% | Potency [2] > 46 µM | Potency [3] > 46 µM | outcome [4] | Potency [5]

CCCc1c(OCCCOc2ccc(OCC(=O)O)cc2)ccc(C(C)=O)c1O
inactive: activity, negative = inhibition [1] 11.2% | Potency [2] > 46 µM | Potency [3] > 46 µM | outcome [4] | Potency [5]

NC(N)=NC(N)=Nc1ccccc1
inactive: activity, negative = inhibition [1] -15.1% | Potency [2] > 46 µM | Potency [3] > 46 µM | outcome [4] | Potency [5]

O=c1cc(-c2ccccc2)[nH]c2nc(Cl)ccc12
inactive: activity, negative = inhibition [1] -25.2% | Potency [2] > 46 µM | Potency [3] > 46 µM | outcome [4] | Potency [5]

Cc1nc(N=Nc2ccc(S(=O)(=O)O)cc2S(=O)(=O)O)c(COP(=O)(O)O)c(C=O)c1O
inactive: activity, negative = inhibition [1] 5.69% | Potency [2] > 46 µM | Potency [3] > 46 µM | outcome [4] | Potency [5]

CC(=O)NCCc1c[nH]c2ccc(O)cc12
inactive: activity, negative = inhibition [1] -51.8% | Potency [2] > 46 µM | Potency [3] > 46 µM | outcome [4] | Potency [5]

Nc1ccc2c3c(cccc13)C(=O)NC2=O
inactive: activity, negative = inhibition [1] -25.5% | Potency [2] > 46 µM | Potency [3] > 46 µM | outcome [4] | Potency [5]

Cn1ccnc1
inactive: activity, negative = inhibition [1] 8.3% | Potency [2] > 46 µM | Potency [3] > 46 µM | outcome [4] | Potency [5]

O=c1[nH]c2ccccc2c2ccccc12
inactive: activity, negative = inhibition [1] -7.28% | Potency [2] > 46 µM | Potency [3] > 46 µM | outcome [4] | Potency [5]

Nn1nnc2ccccc21
inactive: activity, negative = inhibition [1] 9.14% | Potency [2] > 46 µM | Potency [3] > 46 µM | outcome [4] | Potency [5]

O=c1oc(Cl)c(Cl)c2ccccc12
inactive: Potency [2] > 46 µM | Potency [3] > 46 µM | outcome [4] | Potency [5]
active: activity, negative = inhibition [1] 22.3%

CC(=O)C(C)=O
inactive: activity, negative = inhibition [1] 31.9% | Potency [2] > 46 µM | Potency [3] > 46 µM | outcome [4] | outcome [6] | outcome [7] | outcome [8] | outcome [9] | outcome [10] | outcome [11] | outcome [12] | Potency [5] | outcome [13] | outcome [14] | outcome [15] | outcome [16] | outcome [17] | outcome [18] | outcome [19] | outcome [20]

O=C(O)/C(=C/c1c(C(=O)O)[nH]c2cc(Cl)cc(Cl)c12)c1ccccc1
inactive: activity, negative = inhibition [1] 10.5% | Potency [2] > 46 µM | Potency [3] > 46 µM | outcome [4] | Potency [5]

N[C@H](C(=O)O)c1cc(O)cc(O)c1
inactive: activity, negative = inhibition [1] 9.71% | Potency [2] > 46 µM | Potency [3] > 46 µM | outcome [4] | Potency [5]

N#Cc1cc2nc(O)c(O)nc2cc1[N+](=O)[O-]
inactive: activity, negative = inhibition [1] -26.5% | Potency [2] > 46 µM | Potency [3] > 46 µM | outcome [4] | Potency [5]
